This note sets out measurements from PubChem BioAssay AID1578 (Sanford-Burnham Center for Chemical Genomics, 2009).

Usually inhibition stands for the drop in the measured response relative to a control, in per cent.

Out of some 290,000 compounds screened, about 3,000 (1%) were called active. What follows is part of a selection rich in actives, with near analogues and random picks from the rest. A number with no mark means an inactive call. No stated cut-off is given here; in the data, active means inhibition mostly above about 36% (no sharp cut-off); inactive means mostly below about 34%.

The assay is described as follows: inhibition of NOD1-driven NF-kB reporter – cell-based, luminescence, uHTS, primary screen (AID 1578).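 Further: HEK-293T reporter cells stimulated with the NOD1 agonist gamma-tri-DAP.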 The note with it: NOD1-driven NF-kB luciferase reporter cells, at 4 µM, stronger effect = higher value. On the technique in general: Reporter assays use an easily measured gene product as a stand-in for the process of interest.
On to `O=C(CCc1ccccc1Cl)Nc1cccc(S(=O)(=O)N2CCCC2)c1`, for which the inhibition was -16.3%.

Take `Cc1ccc(C(=O)c2cncc(Br)c2)cc1`: the inhibition is 48.9% (active). On to `CC(=O)Nc1ccc2sc(C)nc2c1`, for which the inhibition is -14.2%. Regarding `Cc1ccc(NC(=O)CCNC(=O)c2ccco2)cc1Cl`, the inhibition was -23.6%. Under `O=C(NCCc1ccccc1)c1ccc2nccnc2c1` stands 66.7% (active); under `CN1c2ccsc2/C(=N/Nc2ccccc2)CS1(=O)=O`, -41.3%; under `Cc1c(C)c2ccc(OCC(=O)Nc3cccnc3)cc2oc1=O`, -45.6%.

As to `O=C(CN1C2=NCCN2c2ccccc21)c1ccc(Br)cc1`, the inhibition was 6.8%. The same measure for `S=c1nc(NCCc2ccccc2Cl)c2ccccc2[nH]1`: -4%; for `COc1ccc(C(=O)/C=C/Sc2nc3ccccc3o2)cc1`: 38.4% (active); for `Cc1ccc(CSC2=NCCN2S(=O)(=O)c2ccccc2)cc1`: -6%. Under `COc1cc(C(=O)Nc2ccc(Nc3ccccc3)cc2)cc(OC)c1OC` stands -1.1%.

As for `O=C1c2cccc3cccc(c23)C(=O)N1Cc1ccccc1`, the inhibition is -16.9%.

Take `CC(=O)N(CCc1ccccc1C)Cc1cc2ccc(C)cc2[nH]c1=O`: the inhibition was -1%.

Take `CN(C)C(=O)c1ccc(NS(=O)(=O)c2ccc3c(c2)OCCO3)cc1`: the inhibition is -34.8%. The same measure for `CCC12CCCN3CCC4(C(=C(C(=O)OC)C1)Nc1ccccc14)C32` (stereo not given): -7.2%; for `CC(C)(C)C(=O)COC(=O)c1cc2ccccc2cc1O`: -26.6%; for `c1ccc(OCc2nc3ccccc3s2)cc1`: -39.1%.

On to `Cc1ccc(NC(=O)c2cc3c(s2)CCCC3)cc1`, for which the inhibition is -69.9%. On to `O=C(C1=NN[C@@H]2C(=O)N(c3cccc(F)c3)C(=O)[C@H]12)c1ccc2ccccc2n1`, for which the inhibition is -47%.

With `Cn1c(CO)cnc1SCc1ccc(Cl)cc1`, the inhibition is -5.4%. For the compound `O=C(NNC(=O)C12CC3CC(CC(C3)C1)C2)c1cnccn1`, the inhibition was -14.6%.

For `CCOC(=O)C1=C(CSc2nc3ccccc3s2)NC(=O)NC1c1ccc(OC)cc1` (stereo not given), the inhibition was 67.5% (active).

As for `Cc1cccc(/C=N/Nc2ccc3ccccc3n2)c1`, the inhibition is 63.5% (active).

In the case of `COc1ccc2nc(SCC(=O)Nc3nccs3)[nH]c2c1`, the inhibition is -39.1%. On to `N#C/C(=C(/O)COC(=O)CCc1ccc(S(=O)(=O)N2CCOCC2)cc1)c1nc2ccccc2[nH]1`, for which the inhibition was 93.4% (active). `Nc1ncnc(NCc2ccccc2)c1[N+](=O)[O-]`: the inhibition is 37.6%. The same measure for `Cc1c(Cc2ccccc2)c(=O)n2c([nH]c3ccccc32)c1C#N`: 90.3% (active); for `C=CCNC(=S)NC(=O)c1ccc(C)c(Br)c1`: -4.3%. Under `O=C(NCCCn1ccnc1)/C(=C\c1cccnc1)NC(=O)c1ccco1` stands -5.2%; under `COc1cc(NC(=S)NCc2cccnc2)c(OC)cc1Cl`, -26.2%. As for `COc1ccc(-c2nc(C#N)c(N3CCN(c4cccc(Cl)c4)CC3)o2)cc1OC`, the inhibition is 5.2%. Turning to `C/C(=N\Nc1ccc(S(=O)(=O)N2CCOCC2)cc1[N+](=O)[O-])C(C)C`, the inhibition is -8.2%. Under `COc1ccc(C(=O)/C=C/c2ccc(OC)c(O)c2)c(F)c1` stands 36.2%; under `CC(C)(C)n1cnc2cc(NC(=O)c3ccccc3)ccc21`, -12.2%; under `CCN1CCN(S(=O)(=O)c2cc(OCC(=O)NC3CCCCC3)c(C)cc2Cl)CC1`, 26.3%.

Regarding `CCOC(=O)N1CCC(NCCNC(=O)c2ccccc2Cl)CC1`, the inhibition was 9.8%. Turning to `O=C(COc1cccc(Cl)c1)Nc1nc(-c2ccc(S(=O)(=O)N3CCOCC3)cc2)cs1`, the inhibition is 53.1%. The same measure for `Cc1cccc(CSC(Nc2ccc(F)cc2)=C(C#N)C#N)c1`: 83.7% (active); for `COc1ccc(C(=O)/C(C#N)=N/Nc2ccccc2[N+](=O)[O-])cc1`: 42.9%.

Consider `CCOC(=O)C1(CCc2ccccc2)CCN(Cc2ccc(C(=O)OC)cc2)CC1`, for which the inhibition was 13.7%. As to `CCc1nc(C)cn1S(=O)(=O)c1ccc(Br)cc1`, the inhibition is -17.6%. The same measure for `O=C(c1cc2sccc2n1Cc1ccccc1)N1CCc2ccccc21`: -5.9%. Under `CN1CC(=O)N(CC(=O)Nc2cc(Cl)cc(Cl)c2)C1=O` stands -17.3%; under `O=C(O)/C=C/c1ccc([N+](=O)[O-])o1`, -17.7%; under `COc1ccc(C(=O)N/C(N)=N/c2nc3ccccc3o2)cc1`, -46.2%. Under `CN(C)c1ccc(NC(=O)c2cnsn2)cc1` stands 65.7% (active); under `CN1C(=O)C(c2nnc(Nc3cccc4ccccc34)s2)C2CC1(C)Oc1ccccc12` (stereo not given), 3.3%; under `COc1ccc(/C=C2\N=C(SC)N(c3ccccc3OC)C2=O)cc1`, 53.5% (active). `Cc1nnc(NC(=O)CN2CCN(Cc3ccccc3Cl)CC2)s1`: the inhibition is -8.9%. The same measure for `O=C1COc2ccc(S(=O)(=O)NCc3ccccc3)cc2N1`: -13.7%; for `c1ccc(-c2noc(-c3cccnc3)n2)nc1`: -11.3%; for `O=C(CNC(=S)N(CCCN1CCOCC1)Cc1cccs1)NCc1ccc(Cl)cc1`: -16.7%. Under `Cc1ccc2c(C)nc(Nc3nc(CSc4nc5ccccc5[nH]4)cc(=O)[nH]3)nc2c1` stands 90.5% (active); under `CCOC(=O)NC(=O)/C(C#N)=N\Nc1ccc(Cl)cc1`, -37.5%; under `Nc1nonc1C(=O)NCCNC(=O)c1cccc(Cl)c1`, -28.8%. Under `CSCC[C@H](N)C(=O)NCC1CCC(C(=O)Nc2ccc3c(c2)OCO3)CC1` (stereo not given in full) stands -1.6%; under `Cc1ccc(CNC(=O)C2CCN(S(=O)(=O)c3ccc(Br)s3)CC2)cc1`, 16%; under `COc1ccc(OC)c(-c2cc(C(=O)NCCN3CCOCC3)no2)c1`, -5.6%.

As to `COc1ccc(C(C)(C)C)cc1NC(=O)CCNC(=O)c1ccco1`, the inhibition was -35.1%. The same measure for `CCOC1(OCC)C(c2ccc(Cl)cc2)C(C#N)(C#N)C1(OCC)OCC` (stereo not given): -5.8%; for `Cc1ccc2[nH]cc(C(=O)CN3CCN(c4ccccn4)CC3)c2c1`: -23%; for `COc1cccc(C(=O)NCCNC(=O)c2ccc(C)nc2)c1`: -6.6%. Consider `NC(=O)N/N=C(/CCCCCC/C(=N\NC(N)=O)c1ccccc1)c1ccccc1`, for which the inhibition is 36.6% (active).

With `Cc1ccc2[nH]c3c(N4CCN(Cc5ccc6c(c5)OCO6)CC4)ncnc3c2c1`, the inhibition is 73.7%. With `Clc1ccc(-c2nn3c(-c4ccncc4)nnc3s2)c(Cl)c1`, the inhibition is 59% (active). The same measure for `CC(C)CCn1c(O)c(N=NC(=O)c2ccco2)c2ccccc21`: 24.4%; for `Cc1ccc(S(=O)(=O)NC(=NC2CCCCC2)c2ccc(F)cc2)cc1`: -31.6%.

As for `COc1cc(/C=C/c2cc(C(F)(F)F)[nH]c(=O)n2)cc(OC)c1OC`, the inhibition was 86.7% (active). The same measure for `Cn1ncnc1SCc1cn2cccnc2n1`: -16.1%; for `CCCOC(=O)c1cc(=O)[nH]c2ccccc12`: -5.2%; for `COc1ccc(C2C(C#N)=C(N)Oc3n[nH]c(C)c32)cc1Cn1nc(C)c([N+](=O)[O-])c1C` (stereo not given): -12.1%. Under `C=CCNCCCCOc1cccc(Br)c1` stands 11.4%; under `COCCN(Cc1cc2cc(C)ccc2n2nnnc12)C(=S)Nc1ccccc1C`, 52.2% (active). Under `COc1ccccc1N1CCN(C2CCCN(C(=O)CCC(C)=O)C2)CC1` (stereo not given) stands -21%; under `CC(=O)N(c1ccc(Cl)cc1)c1cn(C(C)=O)c2ccccc12`, -16.5%; under `COc1ccc(-c2nc3cc(C)ccn3c2NCc2ccc3c(c2)OCO3)cc1`, 48.5% (active).

As to `COc1ccc(/C=N/NC(=O)C2C(C=C(Cl)Cl)C2(C)C)c(OC)c1` (stereo not given), the inhibition is -24.6%. Under `CCOc1cccc(/C=N/NC(=S)Nc2ccccc2[N+](=O)[O-])c1O` stands 34.3%. Under `Cc1ccc(S(=O)(=O)NC(Cc2ccccc2)C(=O)O)cc1` (stereo not given) stands -30.6%. The same measure for `COc1ccc(C(=O)N/N=C/c2c(C)[nH]c(=O)[nH]c2=O)cc1`: -27.4%; for `COc1ccc(-n2c(C)c(C(C)=O)c(C(C)=O)c2C)cc1OC`: -0.8%. For `Fc1ccc(CSc2ncnc3nc[nH]c23)cc1`, the inhibition was -14.8%. Under `COc1ccc2nc(-n3c(O)c(C4=c5ccccc5=NC4=O)[nH]c3=S)sc2c1` stands 93% (active); under `CCCOc1ccc(N2C(=O)CC(N(Cc3ccco3)C(=O)CC)C2=O)cc1` (stereo not given), -3.4%; under `O=C(NCCc1csc(-c2ccccc2)n1)c1c(F)cccc1F`, -19.1%. With `O=C(NCc1ccco1)c1c[nH]c2ccc(S(=O)(=O)N3CCOCC3)cc2c1=O`, the inhibition is -21.1%. For `CCOc1ccc(CN(C)C(=O)CCl)cc1`, the inhibition was 10.8%. The same measure for `COc1ccc(C(C)NC(=S)NCc2ccc(F)cc2)cc1` (stereo not given): 55.1% (active); for `Cc1cc(C(C)(C)C)ccc1OCCCCN1CCCC1`: -74.5%. Under `C=C(C)Cc1c(C)c(C#N)c2[nH]c3ccccc3n2c1=O` stands 19.2%; under `CN(Cc1ccccc1)S(=O)(=O)c1nnc(NC(=O)c2ccccc2)s1`, 1.1%; under `Cn1c(/C=C/c2ccccc2)nc2ccccc2c1=O`, -12.9%. Under `COc1cc(Cl)cc(/C=C/c2ccc3cccc(O)c3n2)c1OC` stands 8.1%. On to `Cc1cc(C)c(C#N)c(SCC(=O)N2CCCCC2)n1`, for which the inhibition is -5.5%.
